# Screens as filed in PubChem.
# Only some compounds are listed: those with a hit (about 8.7% of all), similar ones and a draw of the others.
# HP1b chromo inh – inhibitors of HP1-beta chromodomain binding to methylated histone tails | 390,000 tested, 0.56% active | P83916 | Potency, µM (doses to about 114 µM), hits mostly inhibitors | AlphaScreen HP1-beta / biotin-H3K9me3 peptide binding; further: nearly all actives have a fitted effect of over 70% in size
# Target sequence (P83916 whole entry, looked up): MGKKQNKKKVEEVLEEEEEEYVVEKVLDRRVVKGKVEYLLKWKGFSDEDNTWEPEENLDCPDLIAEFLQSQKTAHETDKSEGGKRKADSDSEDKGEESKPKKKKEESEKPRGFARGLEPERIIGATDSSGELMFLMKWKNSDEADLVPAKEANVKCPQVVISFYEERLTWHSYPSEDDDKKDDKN
#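 Compound inhibition of the preformed complex between 50 nM HP1-beta and 50 nM biotinylated H3K9me3 peptide was read by AlphaScreen. Buffer was PBS pH 7.4 with 0.01% Tween-20. Incubations ran 30 min at room temperature, with 10 ug/mL donor/acceptor beads.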
# 12-LOX inh – inhibitors of human 12S-lipoxygenase ALOX12 | P18054 | AID 1671190 | Potency, µM (highest dose often 108 µM), usual class: inhibitors | 580,000 tested, 1.1% active | purified 12hLO, xylenol orange hydroperoxide absorbance
#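 Purified human 12hLO at 150 nM in 25 mM Hepes, 0.01% Triton X-100, pH 7.0, preincubated 15 min at room temperature with compound. Reaction started with 40 uM arachidonic acid, 30 min at room temperature. Hydroperoxide measured by Fe-xylenol orange, 573/405 nm absorbance ratio.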
# BAZ2B inh – inhibitors of human BAZ2B bromodomain; Potency, µM (top dose mostly 114 µM), hits mostly inhibitors; 360,000 tested, 4.4% active; Q9UIF8; AlphaScreen BAZ2B-H3K14Ac peptide displacement; further: nearly all actives have a fitted effect of over 60% in size
#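 AlphaScreen displacement of biotin-H3(5-23)K14Ac peptide (50 nM final) from BAZ2B (50 nM final) in PBS pH 7.4, 0.01% Tween-20; complex preformed 30 min RT, then compounds (top 110 uM) 30 min RT, beads 20 min dark.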
# JMJD2A Tudor inh – JMJD2A Tudor domain (human) inhibition; O75164; AlphaScreen JMJD2A-Tudor / H3K4me3 peptide binding; Potency, µM (series often up to 114 µM), usual class: inhibitors; 390,000 tested, 4.4% active; AID 504339; further: nearly all actives have a fitted effect of over 50% in size
# G9a block – G9a (human) methyltransferase inhibition; Potency, µM (titrated, usually from 102 µM), most hits filed as inhibitors; Q96KQ7; AID 504332; G9a H3K9 monomethylation, AlphaScreen, 2 h; 350,000 tested, 8.8% active; further: nearly all actives have a fitted effect of over 75% in size
# Target sequence (Q96KQ7 913-1193 limits assumed): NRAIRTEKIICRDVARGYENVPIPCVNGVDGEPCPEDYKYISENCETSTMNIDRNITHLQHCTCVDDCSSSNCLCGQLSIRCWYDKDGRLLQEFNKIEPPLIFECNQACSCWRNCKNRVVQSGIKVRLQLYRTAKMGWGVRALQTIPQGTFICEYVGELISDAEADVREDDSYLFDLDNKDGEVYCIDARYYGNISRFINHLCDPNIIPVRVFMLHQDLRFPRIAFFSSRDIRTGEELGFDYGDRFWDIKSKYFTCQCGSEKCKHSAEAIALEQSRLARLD
#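 AlphaScreen detection with an anti-monomethyl H3K9 antibody quantified product after a 2 h room-temperature reaction containing 500 nM biotinylated H3K9 peptide, 20 µM SAM and 20 nM enzyme, which had been preincubated 15 min with compound.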
# Sfp PPTase inh – blocks B. subtilis Sfp PPTase activity. Potency, µM, most hits filed as inhibitors. AID 1490. Q9F4F7. 310,000 tested, 3.5% active. Biochemical Sfp PPTase activity, qHTS;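 further: the enzyme is Sfp with the accession as filed and its product quenches rhodamine fluorescence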
#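 With Hepes-Na pH 7.6 buffer containing 10 mM MgCl2, Sfp (15 nM) modified BHQ-2-YbbR (12.5 uM) using rhodamine-CoA (5 uM). Two reads 30 minutes apart at 525/598 nm yielded each well's rate.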
# Numbers stand for hits; i = inactive; ? = inconclusive; nt = no result given; [ ] = dose if it differs, or a comment. The call rests on the fitted dose curve; in most records, active means well fitted curve in the direction sought with a large enough effect; inconclusive means small, poorly fitted or top-dose-only effect, or another doubt; inactive means no such curve, though single readings can be large; an effect the other way counts as inactive or inconclusive.
SMILES,HP1b chromo inh,12-LOX inh,BAZ2B inh,JMJD2A Tudor inh,G9a block,Sfp PPTase inh
O=C1CSC(=S)N1/N=C/c1ccc(Cl)c([N+](=O)[O-])c1,nt,nt,35.5µM,nt,nt,i
Cc1ccc(N2C(=O)[C@@H]3[C@H](C2=O)C2c4ccccc4C=CN2[C@@H]3C(=O)c2ccco2)cc1 (stereo partly drawn),?,?,?,?,3.2µM,i
COc1ccc2c(c1O)Cc1ccccc1C2=O,i,nt,?,?,?,45µM
O=C(Cc1ccccc1Cl)Nc1cc(S(=O)(=O)N2CCOCC2)ccc1N1CCOCC1,i,i,i,i,3.55µM,nt
O=C1SC(SCc2ccccc2)=N/C1=C\c1ccc(C(=O)O)cc1,i,i,?,?,nt,56.2µM
COC(=O)NC(NC(=O)OC)C(Cl)Cl,nt,i,nt,nt,nt,nt
CC(=O)c1ccc(NC(=O)c2nn(C(C)C)c(=O)c3ccccc23)cc1,nt,i,nt,nt,nt,nt
Cc1ccsc1-c1[nH]nc2ncc(-c3ccnn3C)nc12,nt,i,nt,nt,nt,nt
CC(=O)Nc1ccc(CNc2nc(NC(C)C)nc3cc(-c4ccccc4)sc23)cc1,nt,45µM,nt,nt,nt,nt
Cc1ccc(NC2CCCN(C(=O)CCN3CCCCO3)C2)cc1C (stereo not drawn),i,i,i,i,32µM,i
COc1cccc(OCC(O)CN2CCC(Cc3ccccc3)CC2)c1 (stereo not drawn),i,i,i,i,i[2.33 µM],i
CCOc1ccc(Nc2nc(C)c(NC(=O)c3cccc(OC)c3)c(Nc3ccc(OCC)cc3)n2)cc1,i,?,?,?,11µM,nt
CCc1ccc(-n2nc3cc(C)c(N)cc3n2)cc1,i,20µM,32µM,89µM,1.1µM,56µM
COc1ccc(CCN2CC(C(=O)NCC(c3ccccc3)N(C)C)CC2=O)cc1OC (stereo not drawn),i,i,nt,i,nt,nt
N#CCCN(C(=O)COC(=O)CCc1ccccc1)c1ccccc1,i,i,i,i,i,i
CC/C(C)=N\NC(=O)CCCCC(=O)N/N=C(\C)CC,nt,i,nt,nt,nt,nt
CCOCCSc1c(C)cnc2c1c(=O)n(C)c(=O)n2C,i,i,i,i,13µM,nt
CCc1ccc(NC2=CC(=O)CC(c3ccco3)C2)cc1 (stereo not drawn),i,?,?,?,50µM,?
CC(C)c1noc(C2CCCN(C(=O)NC(C)(C)C)CCC(=O)NCC2)n1 (stereo not drawn),nt,i,nt,nt,nt,nt
O=[N+]([O-])c1ccc(Cl)c(S(=O)(=O)Nc2cccc(-c3ccc(N4CCOCC4)nn3)c2)c1,i,i,i,i,50.1µM,nt
COc1ccc(/C=C(/CC(=O)O)c2nc3ccccc3s2)cc1,nt,2.24µM,nt,nt,nt,nt
Nc1c(C(=O)c2ccc(Cl)cc2)sc2nc3c(cc12)CCC3,i,i,i,i,i,i
COc1ccccc1Nc1nnc(SCc2nnc(-c3cc(OC)c(OC)c(OC)c3)o2)s1,i,i,i,?,14.1µM,i
COCC(=O)NC1CCC12CCN(C(=O)CCC1CCCC1)CC2 (stereo not drawn),nt,i,nt,nt,nt,nt
Cc1c([N+](=O)[O-])cc(C(=O)Oc2ccc(Br)cc2C(=S)N2CCCCC2)cc1[N+](=O)[O-],i,i,?,?,8.9µM,i
SMILES,HP1b chromo inh,12-LOX inh,BAZ2B inh,JMJD2A Tudor inh,G9a block,Sfp PPTase inh
CCCc1nc(C)cc(N2CCN(c3ccccc3)CC2)n1,i,?,i,i,50µM,?
Cc1nonc1C(=O)N1CCCC(Nc2ccc(C(C)C)cc2)C1 (stereo not drawn),i,i,?,i,35.5µM,i
COC(=O)c1[nH]c(C)c(/C(O)=C2\C(=O)C(=O)N(CCN(C)C)C2c2cccc(OC)c2OC)c1C (stereo not drawn),i,i,i,i,i,i
CCN(CC)CC(=O)Nc1ccc2c(c1)N(C(=O)CN(CC)CC)c1ccccc1CC2,i,i,i,i,56µM,i
O=c1cc(O)n(-c2ccccc2F)c(=S)[nH]1,i,?,i,i,50µM,50µM
COc1ccc(OC)c(NC(=O)c2cnn(-c3ccc(C)cc3)c2C2CCNCC2)c1,i,i,?,79.4µM,?,nt
COc1ccc(/C=C2\CCC(C3CCCC3)C2=O)c(OC)c1OC (stereo not drawn),i,i,i,i,i[2.33 µM],i
O=C(C[n+]1ccccc1)c1ccc(NC(=O)c2ccccc2)cc1,i,?,i,?,15.8µM,i
CC(=O)Nc1ccc2c(c1)C(=O)c1ccccc1C2=O,i,i,i,i,i,i
COc1ccc2[nH]cc(CCNc3cc(-c4cccnc4)ncn3)c2c1,nt,32µM,nt,nt,i[0.501 µM],?
COc1cc(NC(=S)Nc2ccc(Br)cc2Cl)c(OC)cc1Cl,?,?,i,i,i,50µM
CCCOC(=O)c1ccc(Oc2coc3cc(OC)ccc3c2=O)cc1,nt,i,nt,nt,nt,nt
CS(=O)(=O)N(Cc1cccnc1)C1CN(C(=O)CCc2c[nH]c3ccccc23)C1,nt,i,nt,nt,nt,nt
CCC1CCC(C(=O)NNC(=O)c2cc(-c3ccco3)[nH]n2)CC1 (stereo not drawn),i,?,?,i,14µM,45µM
